HT1080 IDH1KD tx = HT-1080 IDH1 knockdown cell toxicity (counter line). 2% of 360,000 active. Potency, µM (series often up to 46.1 µM), most hits filed as cytotoxic. HT-1080 IDH1 knockdown viability, ATP luminescence, 48 h
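HT-1080-IDH1KD cells (IDH1 knocked down), 750/well in RPMI with 5% FBS, treated with compound 48 h at 37 degrees C. Viability by CellTiter-Glo luminescence, normalised to DMSO and no-cell wells; concentration-response curves classed.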
IL1B secr inh = inhibitors of inflammasome signaling (IL-1 beta secretion); THP-1 LPS/ATP IL-1B secretion, AlphaLISA, 16 h; active compounds read low; activity change, % at 57.5 µM; 4.7% of 360,000 active; in the data active = activity change below about -50%; inconclusive = mostly about -30% to -49%
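Secreted IL-1B measured by AlphaLISA bead assay after 16 h compound exposure of THP-1 cells; compounds (final up to 57.5 uM) added 1 h before LPS (250 ng/mL) and ATP (1.25 mM) stimulation; lower signal means less secretion.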
ELG1 repair inh = inhibitors of ELG1-dependent DNA repair in HEK293T cells | Potency, µM (doses to about 46.1 µM), hits mostly inhibitors | AID 504467 | 2.3% of 330,000 active | HEK293T ELG1-luciferase reporter, luminescence, 16 h; DNA damage induced by 5-fluorouridine; note: nearly all actives have a fitted effect of over 55% in size
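Cells (2,000 per well) received 5-fluorouridine plus test compound or DMSO and were incubated 16 hr at 37 °C, 5% CO2. Luciferase activity was read by luminescence 30 min after ONE-Glo addition; signal suppression marked inhibition of damage-induced ELG1 function.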
TDP1 cell CPT = growth inhibition of DT40 Tdp1-/-;hTDP1 cells with camptothecin (screen for TDP1 inhibitors). chicken DT40 Tdp1-/-;hTDP1 cells + 20 nM CPT, ATP luminescence, 48 h. Potency, µM (titrated, usually from 46.2 µM), actives largely listed as inhibitors. 12% of 420,000 active. AID 686979; note: nearly all actives have a fitted effect of over 55% in size
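Chicken DT40 Tdp1-/- cells complemented with human TDP1, 400 cells/well, exposed to compounds plus 20 nM camptothecin for at least 48 h at 37 C; viability read as ATP content by CellTiter-Glo luminescence.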
TDP1 cell noCPT = qHTS for Inhibitors of human tyrosyl-DNA phosphodiesterase 1 (TDP1): qHTS in cells in absence of CPT. Potency, µM (titrated, usually from 46.2 µM), actives largely listed as inhibitors. AID 686978, 2013. 15% of 420,000 active. DT40 Tdp1-/- hTDP1 cells, no CPT, ATP luminescence, 48 h; note: nearly all actives have a fitted effect of over 55% in size
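Readout: luminescence from CellTiter-Glo after 30 min in the dark at RT. Cells: DT40 Tdp1-/- with stable hTDP1, 400/well. Exposure: compounds alone, ≥48 hr, 37 °C.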
HT1080-NT tox = kills 2HG-producing HT-1080-NT fibrosarcoma cells; HT-1080-NT fibrosarcoma viability, CellTiter-Glo ATP luminescence, 48 h; Potency, µM (doses to about 46.1 µM), actives largely listed as cytotoxic; 1.6% of 360,000 active;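 note: NT is the 2HG producing partner of a matched IDH1 knockdown line; nearly all actives have a fitted effect of over 55% in size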
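HT-1080-NT; 750 cells/well; 5% FBS RPMI; 48 h compound, 37 degrees C; CellTiter-Glo luminescence; curve fitting and curve-class assignment.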
Hits are given with their value; . = inactive; ? = inconclusive; / = no result shown. An excerpt weighted towards active compounds, which were near 19% of everything screened. Unless noted, calls come from the whole dose curve; as a rule, active = well fitted curve in the direction sought with a large enough effect; inconclusive = small, poorly fitted or top-dose-only effect, or another doubt; inactive = no such curve, though single readings can be large; an effect the other way counts as inactive or inconclusive.

SMILES	HT1080 IDH1KD tx	IL1B secr inh	ELG1 repair inh	TDP1 cell CPT	TDP1 cell noCPT	HT1080-NT tox
NC(=O)c1nsc(C(=O)N(c2ccccc2)C(C(=O)NCC2CCCO2)c2cccs2)c1N (stereo not given)	.	.	?	23.1µM	14.6µM	.
COc1cc(NC(=S)NCCO)c(OC)cc1Cl	.	.	.	.	.	.
CN(Cc1ccccc1)C(=O)c1ccc(NC(=O)Cc2cccc(NC(=O)C3CCCN(C(=O)CCc4ccccc4)C3)c2)cc1 (stereo not given)	.	.	?	?	?	.
COc1ccc(-c2csc(NC(=S)NC(=O)/C=C/c3ccco3)n2)cc1Br	2.59µM	/	.	1.84µM	3.66µM	3.66µM
Cc1ccc2ccccc2c1C(O)c1ncc(-c2ccccc2Cl)[nH]1 (stereo not given)	?	.	/	26µM	?	?
O=C(CCCCCNC(=O)c1ccccc1Br)N=Nc1c(O)[nH]c2ccccc12	.	.	9.2µM	21µM	?	.
CCCCCc1cc(=O)oc2c(C(CCN3CCCCC3)c3cc(OC)c(OC)c(OC)c3)c(OC)cc(OC)c12 (stereo not given)	?	.	.	?	?	20.6µM
O=C(COc1ccccc1Cl)Nc1ccc(S(=O)(=O)N2CCOCC2)cc1	.	.	.	.	?	.
CCOc1cccc(N(C(=O)C2COc3ccccc3O2)C(C(=O)NC2CCCCC2)c2ccc(O)cc2)c1 (stereo not given)	.	.	.	.	?	.
Cc1ccccc1NC(=O)c1sc2nc(N3CCOCC3)c3c(c2c1N)CC(C)(C)OC3	/	/	/	.	?	/
Nc1ccc2cc3[nH]c4cc(N)ccc4c3nc2c1	?	-109.2	/	2.91µM	2.31µM	?
CC(C)C(=O)NC(c1cccc([N+](=O)[O-])c1)c1c(O)ccc2ccccc12 (stereo not given)	.	.	.	.	.	.
O=C(NCc1ccccc1F)c1sc2ncccc2c1-n1cccc1	/	/	/	23µM	?	/
CCCN1C(=O)c2ccccc2NC1c1ccc(OC)c(COc2cccc(OC)c2)c1 (stereo not given)	/	/	/	?	16µM	/
COc1ccc(-c2cnc(SCC(=O)Nc3cc(C)on3)n2Cc2ccco2)cc1	.	.	?	.	?	.
CCc1nnc2c(NCc3ccccc3OC)nc3ccccc3n12	/	/	/	.	.	/
CCC1CCCCN1CCCNC(=O)c1ccc2c(c1)N(Cc1ccc(F)cc1)C(=O)c1ccccc1S2=O (stereo not given)	23µM	-58	?	?	?	21µM
O=c1[nH]c(Cc2ccccc2)nc2scc(-c3ccccc3)c12	.	.	.	?	?	.
CCOC(=O)C1(C)CCCCCN1C(=O)c1ccc(C(=O)OC)cc1 (stereo not given)	.	.	/	?	?	.
O=C(O)c1cc(N(Cc2ccccc2O)Cc2cc(O)ccc2O)ccc1O	/	/	/	?	20.6µM	/
CC1CC(C)CN(S(=O)(=O)c2ccc3c(c2)CC(C)N3C(=O)C2CCC2)C1 (stereo not given)	.	.	.	23.1µM	14.6µM	.
COc1ccc(S(=O)(=O)Nc2ccc3oc(C)c(C(=O)O)c3c2)cc1	.	.	.	.	.	.
O=C(CCN1C(=O)c2ccccc2C1=O)N1CCN(c2ccccn2)CC1	.	.	.	.	.	.
CC(C)CCn1c(=O)c2sccc2n2c(CCCC(=O)Nc3ccc(C(C)C)cc3)nnc12	/	/	/	?	14.6µM	/
Fc1ccccc1/C=N/n1cnnc1	.	.	.	.	.	.
SMILES	HT1080 IDH1KD tx	IL1B secr inh	ELG1 repair inh	TDP1 cell CPT	TDP1 cell noCPT	HT1080-NT tox
Cc1cc2cc(CCNC(=O)c3cccc([N+](=O)[O-])c3)c(=O)[nH]c2cc1C	.	?	23µM	?	16µM	.
Cc1cccc(Cn2c(CN3CCC(C(=O)NCCc4ccccc4)CC3)cc3ccccc32)c1	/	/	/	?	18µM	/
CN(CC(=O)Nc1ccc(Cl)c(Cl)c1)C1CCCCC1	.	.	.	?	?	.
CCn1cc(C(=O)NCC2CCCO2)c(=O)c2cc(S(=O)(=O)N(C)C3CCCCC3)ccc21 (stereo not given)	.	.	16.4µM	.	.	.
O=C(CCn1ccc2cc(S(=O)(=O)N3CCCC3)ccc21)NCc1ccccc1	.	.	.	.	.	.
COc1ccc(NC(=O)N(C)[C@H]2C[C@H]3c4[nH]c5ccccc5c4CCN3C(=O)[C@H]2[C@H](C)O)cc1	.	.	/	.	?	.
Cc1noc(C)c1-c1cc(N(C)Cc2ccco2)ncn1	/	/	/	?	.	/
COc1ccc2oc(C(=O)OCC(=O)Nc3ccc(C)c(S(=O)(=O)N4CCOCC4)c3)c(C)c2c1	.	.	/	.	.	.
CCn1c(=O)c2sccc2n2c(CCCC(=O)N3CCN(c4ccc(F)cc4)CC3)nnc12	/	/	/	15µM	18µM	/
CCCCN1C(=O)C(CC(=O)NCc2ccco2)CC(C(=O)N(CC)CC)=C1C (stereo not given)	.	.	/	.	.	.
COc1cc(OC)c(OC)cc1/C=C/c1ccc2ccccc2[n+]1C	/	/	/	0.891µM	0.708µM	/
Cc1nn(C)cc1/C=N\NC(=O)c1ccc2c(c1)c(C)c(C)n2Cc1ccccc1	.	.	.	.	.	.
N=c1n(CCO)c2ccccc2n1Cc1ccc(Cl)cc1	.	-52	?	26µM	16µM	.
Cc1ccc(OC(=S)Nc2ccccc2)c(C)c1	.	.	.	?	16.4µM	.
COc1ccc(NC(=O)/C=C/c2c(Cl)nc3ccccn23)cc1	.	?	.	.	.	.
COc1ccc(S(=O)(=O)N(Cc2ccccc2)c2ccccc2C(=O)Nc2ccccc2C(=O)NCc2ccco2)cc1	.	.	.	?	5.8µM	.
CCCCN(CCCC)CC(O)c1cc(Cl)cc2c1-c1ccc(Cl)cc1/C2=C/c1ccc(Cl)cc1 (stereo not given)	/	/	/	.	.	/
CCCC(=O)O[C@]1(C(=O)COC(=O)CC)CC[C@H]2[C@@H]3CCC4=CC(=O)CC[C@]4(C)[C@H]3[C@@H](O)C[C@@]21C	/	/	/	.	.	/
CCCC(=O)c1ccc(N2CCN(C(=O)c3ccc(Br)cc3)CC2)c(F)c1	.	.	?	23.1µM	7.31µM	.
CCN1CCC(N(Cc2cccc(OC)c2)C(=O)Nc2ccc(C)cc2Cl)CC1	/	/	/	?	18.4µM	/
Cc1onc(-c2ccccc2Cl)c1C(=O)OCC(=O)Nc1cccc(S(=O)(=O)N(C)C)c1	.	.	16µM	?	16µM	?
CC1=C(C(=O)N2CCOCC2)CC(CC(=O)NC2CC2)C(=O)N1Cc1ccccc1 (stereo not given)	.	.	/	.	.	.
Cc1cccc(-c2cc3c(N=O)c4ccccc4c-3n[nH]2)c1	.	.	?	?	?	.

Screening data (PubChem)
